Key:
[1] = target: Tyrosine-protein kinase Fer (Homo sapiens) (UniProt P16591); details: at 1 µM
[2] = target: Tyrosine-protein kinase Fes/Fps (Homo sapiens) (UniProt P07332); details: at 0.1 µM
[3] = target: Tyrosine-protein kinase Fes/Fps (Homo sapiens) (UniProt P07332); details: at 1 µM
[4] = target: Fibroblast growth factor receptor 1 (Homo sapiens) (UniProt P11362); details: at 0.1 µM
[5] = target: Fibroblast growth factor receptor 1 (Homo sapiens) (UniProt P11362); details: at 1 µM
[6] = target: Fibroblast growth factor receptor 2 (Homo sapiens) (UniProt P21802); details: at 0.1 µM
[7] = target: Fibroblast growth factor receptor 2 (Homo sapiens) (UniProt P21802); details: at 1 µM
[8] = target: Fibroblast growth factor receptor 3 (Homo sapiens) (UniProt P22607); details: at 0.1 µM
[9] = target: Fibroblast growth factor receptor 3 (Homo sapiens) (UniProt P22607); details: at 1 µM
[10] = target: Fibroblast growth factor receptor 4 (Homo sapiens) (UniProt P22455); details: at 0.1 µM
[11] = target: Fibroblast growth factor receptor 4 (Homo sapiens) (UniProt P22455); details: at 1 µM
[12] = target: Tyrosine-protein kinase Fgr (Homo sapiens) (UniProt P09769); details: at 0.1 µM
[13] = target: Tyrosine-protein kinase Fgr (Homo sapiens) (UniProt P09769); details: at 1 µM
[14] = target: Vascular endothelial growth factor receptor 1 (Homo sapiens) (UniProt P17948); details: at 0.1 µM
[15] = target: Vascular endothelial growth factor receptor 1 (Homo sapiens) (UniProt P17948); details: at 1 µM
[16] = target: Receptor-type tyrosine-protein kinase FLT3 (Homo sapiens) (UniProt P36888); details: at 0.1 µM
[17] = target: Receptor-type tyrosine-protein kinase FLT3 (Homo sapiens) (UniProt P36888); details: at 1 µM
[18] = tested on: T1, Receptor-type tyrosine-protein kinase FLT3 (Homo sapiens), P36888 [D835Y]; details: at 0.1 µM
T1 sequence (whole entry): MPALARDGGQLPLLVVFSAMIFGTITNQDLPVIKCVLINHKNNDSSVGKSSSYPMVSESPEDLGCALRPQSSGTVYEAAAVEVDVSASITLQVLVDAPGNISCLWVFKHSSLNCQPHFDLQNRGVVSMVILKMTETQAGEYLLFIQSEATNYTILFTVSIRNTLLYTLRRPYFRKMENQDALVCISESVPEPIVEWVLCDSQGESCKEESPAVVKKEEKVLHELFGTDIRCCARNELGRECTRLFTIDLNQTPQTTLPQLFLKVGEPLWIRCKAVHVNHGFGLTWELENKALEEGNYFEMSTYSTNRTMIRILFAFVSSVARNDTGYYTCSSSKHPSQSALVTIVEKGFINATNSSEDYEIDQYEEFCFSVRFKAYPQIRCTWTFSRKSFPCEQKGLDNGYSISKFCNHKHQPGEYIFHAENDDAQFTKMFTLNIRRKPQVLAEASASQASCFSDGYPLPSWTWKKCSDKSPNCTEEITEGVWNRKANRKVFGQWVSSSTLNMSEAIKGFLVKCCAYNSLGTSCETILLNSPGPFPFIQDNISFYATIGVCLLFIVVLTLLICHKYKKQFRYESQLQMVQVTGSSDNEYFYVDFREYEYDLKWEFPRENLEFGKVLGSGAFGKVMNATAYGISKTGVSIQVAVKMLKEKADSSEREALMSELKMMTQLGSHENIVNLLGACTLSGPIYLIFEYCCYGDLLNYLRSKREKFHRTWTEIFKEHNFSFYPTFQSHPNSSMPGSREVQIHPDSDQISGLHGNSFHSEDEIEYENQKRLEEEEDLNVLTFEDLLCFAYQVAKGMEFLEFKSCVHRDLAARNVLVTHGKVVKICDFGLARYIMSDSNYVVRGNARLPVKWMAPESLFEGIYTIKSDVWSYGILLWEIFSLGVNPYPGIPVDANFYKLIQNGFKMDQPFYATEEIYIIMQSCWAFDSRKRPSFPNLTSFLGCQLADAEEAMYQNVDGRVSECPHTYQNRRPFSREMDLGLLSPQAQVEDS

[19] = target: Non-receptor tyrosine-protein kinase TYK2 (Homo sapiens) (UniProt P29597); details: at 1 µM;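 also: values are mean percent inhibition of TYK2 kinase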
[20] = target: T2, Tyrosine-protein kinase receptor TYRO3 (Homo sapiens) (UniProt Q06418); details: at 0.1 µM;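 also: reported percentages are averaged inhibition values of TYRO3 kinase activity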
T2 sequence (whole entry): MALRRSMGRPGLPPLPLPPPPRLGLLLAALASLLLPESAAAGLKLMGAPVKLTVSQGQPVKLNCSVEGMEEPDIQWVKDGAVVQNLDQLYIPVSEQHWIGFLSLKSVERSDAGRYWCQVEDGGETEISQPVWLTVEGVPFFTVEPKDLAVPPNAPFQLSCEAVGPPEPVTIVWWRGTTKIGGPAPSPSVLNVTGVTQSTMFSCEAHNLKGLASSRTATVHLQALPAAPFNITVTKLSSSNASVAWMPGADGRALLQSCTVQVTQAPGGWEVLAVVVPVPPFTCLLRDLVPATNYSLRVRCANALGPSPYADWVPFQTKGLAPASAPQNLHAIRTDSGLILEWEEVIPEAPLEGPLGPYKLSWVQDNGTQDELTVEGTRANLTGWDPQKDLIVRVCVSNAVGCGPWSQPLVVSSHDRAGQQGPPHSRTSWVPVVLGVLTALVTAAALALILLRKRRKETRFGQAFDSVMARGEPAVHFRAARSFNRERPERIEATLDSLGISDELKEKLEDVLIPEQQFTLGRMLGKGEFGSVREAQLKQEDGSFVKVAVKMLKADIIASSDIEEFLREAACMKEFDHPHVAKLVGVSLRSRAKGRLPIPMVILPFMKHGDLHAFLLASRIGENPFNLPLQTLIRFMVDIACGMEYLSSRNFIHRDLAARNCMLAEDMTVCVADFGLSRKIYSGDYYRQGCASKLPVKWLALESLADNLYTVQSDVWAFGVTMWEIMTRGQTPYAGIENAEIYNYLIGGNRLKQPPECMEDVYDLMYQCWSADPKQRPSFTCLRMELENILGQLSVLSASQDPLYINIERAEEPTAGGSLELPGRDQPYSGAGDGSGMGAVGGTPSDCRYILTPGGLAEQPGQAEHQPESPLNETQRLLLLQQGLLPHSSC

Sequence of Tyrosine-protein kinase Fer (Homo sapiens) (P16591 whole entry, looked up): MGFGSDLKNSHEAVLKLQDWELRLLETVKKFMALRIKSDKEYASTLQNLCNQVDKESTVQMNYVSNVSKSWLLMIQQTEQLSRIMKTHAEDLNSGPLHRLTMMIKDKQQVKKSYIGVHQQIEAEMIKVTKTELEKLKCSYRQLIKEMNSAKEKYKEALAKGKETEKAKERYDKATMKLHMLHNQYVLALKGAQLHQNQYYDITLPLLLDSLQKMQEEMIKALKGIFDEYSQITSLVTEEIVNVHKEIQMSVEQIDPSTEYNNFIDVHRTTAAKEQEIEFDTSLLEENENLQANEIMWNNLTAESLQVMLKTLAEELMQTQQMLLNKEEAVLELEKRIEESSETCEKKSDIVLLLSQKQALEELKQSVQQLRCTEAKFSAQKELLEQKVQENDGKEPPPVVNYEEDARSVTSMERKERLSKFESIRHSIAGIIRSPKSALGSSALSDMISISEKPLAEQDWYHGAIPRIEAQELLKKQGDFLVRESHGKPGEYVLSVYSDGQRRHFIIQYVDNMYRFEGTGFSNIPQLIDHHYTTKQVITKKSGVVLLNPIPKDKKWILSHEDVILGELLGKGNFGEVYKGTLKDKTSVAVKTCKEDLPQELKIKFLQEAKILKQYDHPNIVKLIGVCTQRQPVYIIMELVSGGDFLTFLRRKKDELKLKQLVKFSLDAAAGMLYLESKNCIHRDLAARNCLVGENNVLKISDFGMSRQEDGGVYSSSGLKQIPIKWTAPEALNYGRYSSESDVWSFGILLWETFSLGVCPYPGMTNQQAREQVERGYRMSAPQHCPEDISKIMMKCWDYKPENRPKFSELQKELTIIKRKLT
Sequence of Tyrosine-protein kinase Fgr (Homo sapiens) (P09769 2-529 limits assumed): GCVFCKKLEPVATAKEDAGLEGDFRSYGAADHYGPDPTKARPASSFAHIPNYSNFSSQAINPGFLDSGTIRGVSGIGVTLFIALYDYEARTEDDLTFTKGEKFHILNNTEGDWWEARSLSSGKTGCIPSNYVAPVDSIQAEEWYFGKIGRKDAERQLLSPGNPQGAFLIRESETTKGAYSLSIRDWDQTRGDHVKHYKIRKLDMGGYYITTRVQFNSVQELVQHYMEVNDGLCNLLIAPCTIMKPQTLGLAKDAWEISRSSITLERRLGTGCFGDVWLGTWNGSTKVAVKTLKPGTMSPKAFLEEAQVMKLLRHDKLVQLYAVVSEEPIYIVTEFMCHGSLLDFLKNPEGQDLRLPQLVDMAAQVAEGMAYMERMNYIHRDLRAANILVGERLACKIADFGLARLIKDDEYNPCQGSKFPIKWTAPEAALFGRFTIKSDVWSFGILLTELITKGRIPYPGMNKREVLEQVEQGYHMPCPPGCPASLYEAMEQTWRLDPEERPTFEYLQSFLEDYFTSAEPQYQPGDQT
Sequence of Fibroblast growth factor receptor 3 (Homo sapiens) (P22607 23-806 limits assumed): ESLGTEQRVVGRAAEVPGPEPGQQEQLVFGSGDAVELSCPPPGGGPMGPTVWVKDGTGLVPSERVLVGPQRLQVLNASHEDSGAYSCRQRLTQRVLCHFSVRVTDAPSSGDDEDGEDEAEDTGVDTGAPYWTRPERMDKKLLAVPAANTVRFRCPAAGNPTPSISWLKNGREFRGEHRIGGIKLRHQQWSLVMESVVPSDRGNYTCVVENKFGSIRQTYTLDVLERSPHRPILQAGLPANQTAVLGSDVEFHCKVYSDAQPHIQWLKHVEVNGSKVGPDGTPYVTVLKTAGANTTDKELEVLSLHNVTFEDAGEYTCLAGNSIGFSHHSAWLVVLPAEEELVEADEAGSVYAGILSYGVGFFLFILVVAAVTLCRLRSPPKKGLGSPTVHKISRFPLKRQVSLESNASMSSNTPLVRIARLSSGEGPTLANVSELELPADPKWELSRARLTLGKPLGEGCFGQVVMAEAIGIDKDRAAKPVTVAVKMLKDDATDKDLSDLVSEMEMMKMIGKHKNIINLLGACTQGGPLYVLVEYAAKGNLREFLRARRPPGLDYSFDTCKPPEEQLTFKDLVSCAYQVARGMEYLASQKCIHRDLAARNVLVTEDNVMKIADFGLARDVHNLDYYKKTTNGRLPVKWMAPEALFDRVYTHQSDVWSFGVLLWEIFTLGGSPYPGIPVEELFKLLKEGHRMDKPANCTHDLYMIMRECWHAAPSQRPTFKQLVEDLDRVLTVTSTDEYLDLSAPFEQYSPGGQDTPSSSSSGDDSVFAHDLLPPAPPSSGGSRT
Sequence of Fibroblast growth factor receptor 4 (Homo sapiens) (P22455 22-802 limits assumed): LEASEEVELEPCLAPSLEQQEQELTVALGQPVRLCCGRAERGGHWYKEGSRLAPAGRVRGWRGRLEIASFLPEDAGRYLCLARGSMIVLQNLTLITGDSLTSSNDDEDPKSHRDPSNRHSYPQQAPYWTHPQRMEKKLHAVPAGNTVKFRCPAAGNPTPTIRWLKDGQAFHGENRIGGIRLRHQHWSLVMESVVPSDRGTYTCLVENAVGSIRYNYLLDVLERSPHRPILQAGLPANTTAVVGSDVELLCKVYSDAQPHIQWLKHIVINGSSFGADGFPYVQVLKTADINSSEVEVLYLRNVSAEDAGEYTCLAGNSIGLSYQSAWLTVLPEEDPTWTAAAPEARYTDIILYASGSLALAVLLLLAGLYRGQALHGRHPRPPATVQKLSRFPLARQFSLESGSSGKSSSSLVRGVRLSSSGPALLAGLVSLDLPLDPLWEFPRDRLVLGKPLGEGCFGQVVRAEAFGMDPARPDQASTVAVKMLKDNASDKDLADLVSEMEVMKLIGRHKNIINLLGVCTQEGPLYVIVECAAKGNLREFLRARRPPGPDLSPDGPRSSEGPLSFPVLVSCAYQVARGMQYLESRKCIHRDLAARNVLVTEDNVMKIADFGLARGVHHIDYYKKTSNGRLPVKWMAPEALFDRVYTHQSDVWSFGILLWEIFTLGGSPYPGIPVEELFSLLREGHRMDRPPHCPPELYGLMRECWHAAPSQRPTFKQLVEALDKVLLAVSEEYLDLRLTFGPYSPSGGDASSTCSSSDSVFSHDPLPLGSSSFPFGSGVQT
Sequence of Fibroblast growth factor receptor 2 (Homo sapiens) (P21802 22-821 limits assumed): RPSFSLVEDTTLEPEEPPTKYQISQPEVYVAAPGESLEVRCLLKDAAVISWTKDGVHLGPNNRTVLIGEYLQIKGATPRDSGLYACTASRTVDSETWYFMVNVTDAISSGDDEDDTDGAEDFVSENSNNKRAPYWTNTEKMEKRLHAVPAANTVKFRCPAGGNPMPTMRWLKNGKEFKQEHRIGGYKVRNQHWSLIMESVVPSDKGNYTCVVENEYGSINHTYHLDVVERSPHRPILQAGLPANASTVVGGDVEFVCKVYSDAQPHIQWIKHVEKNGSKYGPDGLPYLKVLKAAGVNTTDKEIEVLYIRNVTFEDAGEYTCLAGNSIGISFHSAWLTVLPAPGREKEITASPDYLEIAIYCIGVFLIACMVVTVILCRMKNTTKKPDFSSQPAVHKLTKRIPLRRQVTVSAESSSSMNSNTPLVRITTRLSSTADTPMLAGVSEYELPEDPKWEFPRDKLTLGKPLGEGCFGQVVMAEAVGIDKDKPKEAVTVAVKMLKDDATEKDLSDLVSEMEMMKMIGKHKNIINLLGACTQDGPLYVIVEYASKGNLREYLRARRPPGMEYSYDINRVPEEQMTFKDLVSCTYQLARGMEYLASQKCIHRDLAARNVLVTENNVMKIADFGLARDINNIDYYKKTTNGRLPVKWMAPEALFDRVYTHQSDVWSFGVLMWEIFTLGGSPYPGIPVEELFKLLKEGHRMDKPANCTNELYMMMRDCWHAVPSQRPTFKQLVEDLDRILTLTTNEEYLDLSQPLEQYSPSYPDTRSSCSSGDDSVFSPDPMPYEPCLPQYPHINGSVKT
Sequence of Vascular endothelial growth factor receptor 1 (Homo sapiens) (P17948 whole entry): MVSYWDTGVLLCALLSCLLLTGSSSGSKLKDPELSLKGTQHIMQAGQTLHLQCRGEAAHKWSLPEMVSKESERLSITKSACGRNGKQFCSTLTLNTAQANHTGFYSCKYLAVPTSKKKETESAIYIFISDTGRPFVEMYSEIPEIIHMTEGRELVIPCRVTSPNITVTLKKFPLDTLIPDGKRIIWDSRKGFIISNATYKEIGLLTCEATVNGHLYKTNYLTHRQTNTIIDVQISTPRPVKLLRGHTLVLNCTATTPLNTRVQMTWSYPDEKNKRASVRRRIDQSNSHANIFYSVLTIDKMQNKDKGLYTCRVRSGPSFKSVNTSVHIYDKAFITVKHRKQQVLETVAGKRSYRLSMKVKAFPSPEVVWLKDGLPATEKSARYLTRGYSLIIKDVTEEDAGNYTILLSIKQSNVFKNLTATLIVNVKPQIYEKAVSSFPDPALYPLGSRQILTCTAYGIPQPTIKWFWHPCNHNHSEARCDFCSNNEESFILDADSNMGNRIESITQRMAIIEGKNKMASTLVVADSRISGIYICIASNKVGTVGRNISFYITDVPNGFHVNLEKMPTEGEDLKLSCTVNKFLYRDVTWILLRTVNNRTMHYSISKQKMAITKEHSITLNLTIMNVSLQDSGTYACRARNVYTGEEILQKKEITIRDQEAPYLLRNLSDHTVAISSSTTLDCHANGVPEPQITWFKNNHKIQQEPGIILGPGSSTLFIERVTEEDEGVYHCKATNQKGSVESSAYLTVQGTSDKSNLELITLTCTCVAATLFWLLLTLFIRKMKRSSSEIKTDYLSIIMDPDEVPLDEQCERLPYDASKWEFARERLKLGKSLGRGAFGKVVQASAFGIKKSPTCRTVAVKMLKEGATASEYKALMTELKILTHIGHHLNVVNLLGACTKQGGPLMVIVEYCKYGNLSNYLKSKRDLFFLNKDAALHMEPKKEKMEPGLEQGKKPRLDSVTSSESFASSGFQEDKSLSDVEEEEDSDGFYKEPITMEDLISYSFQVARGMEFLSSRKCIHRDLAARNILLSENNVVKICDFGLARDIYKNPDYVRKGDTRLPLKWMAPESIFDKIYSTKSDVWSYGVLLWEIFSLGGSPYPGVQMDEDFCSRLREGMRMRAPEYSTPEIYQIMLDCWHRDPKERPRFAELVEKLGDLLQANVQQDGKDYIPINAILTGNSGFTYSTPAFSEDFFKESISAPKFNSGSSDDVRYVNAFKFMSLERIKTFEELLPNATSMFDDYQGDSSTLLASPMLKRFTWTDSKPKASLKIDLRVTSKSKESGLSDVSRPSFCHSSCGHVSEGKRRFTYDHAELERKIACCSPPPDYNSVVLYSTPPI

| SMILES | inhibition [1] | inhibition [2] | inhibition [3] | inhibition [4] | inhibition [5] | inhibition [6] | inhibition [7] | inhibition [8] | inhibition [9] | inhibition [10] | inhibition [11] | inhibition [12] | inhibition [13] | inhibition [14] | inhibition [15] | inhibition [16] | inhibition [17] | inhibition [18] | inhibition [19] | inhibition [20] |
| --- | --- | --- | --- | --- | --- | --- | --- | --- | --- | --- | --- | --- | --- | --- | --- | --- | --- | --- | --- | --- |
| O=C1Nc2ccc(I)cc2C1=Cc1cc(Br)c(O)c(Br)c1 | 4.37% | 3.93% | 4.1% | 5.92% | 2.51% | 8.24% | 7.14% | 6.43% | 5.73% | 5.1% | 5.57% | 0.14% | 3.52% | -0.02% | -1.49% | 2.03% | 5.54% | -4.08% | -0.2% | 2.41% |
| Cc1nnc(-c2ccc(C)c(-c3ccc(C(=O)NCc4ccc(Cl)cc4)cc3)c2)o1 | 3.71% | 2.32% | 1.83% | -2.72% | -1.85% | 0.07% | 11.1% | 1.78% | -1.81% |  | -3.75% | 4.76% | 1.82% | 2.48% | 2.52% | 2.13% | 0.77% | 2.22% | -3.78% | 2.85% |
| Nc1nccc(-c2c(-c3ccc(F)cc3)ncn2C2CCC(O)CC2)n1 (configuration not stated) | 19.8% | -2.78% | -2.56% | 0.56% | 11.3% | -2.57% | 1.23% | -0.35% | 1.39% | 2.77% | 0.55% | 1.87% | 16.5% | 0.09% | 1.16% | 1.8% | -0.14% | 3.94% | 0.09% | 0.62% |
| CCC(=O)Nc1ccc(C)c(-c2ccc(C(=O)NCC3CC3)cc2)c1 | 1.35% | 3.63% | 2.61% | 2.39% | 4.4% | 3.64% | 5.39% | 2.42% | 2.89% | 2.19% | 1% | 1.7% | 4.31% | 0.67% | 4.22% | 3.07% | 3.74% |  | -0.87% | 2.6% |
| O=C1Nc2ccccc2/C1=C/Nc1ccc(-n2cncn2)cc1 | 11.2% | 2.67% | 2.63% | 2.75% | 9.98% | 5.38% | 24.9% | 7.96% | 22% |  | 2.81% | 4.93% | 12.8% | 4.03% | 24.1% | 12.5% | 53.7% | 16.4% | 12.3% | 3.19% |
| Fc1ccc(-c2c(-c3ccncc3)nc3n2CCS3)cc1 | 1.89% | 1.15% | 0.99% | -4.25% | 0.23% | -1.78% | 0.6% | 1.37% | 1.47% | -6.43% | 0.11% | 2.37% | 2.64% | 0.25% | 1.28% | 0.81% | 1.71% | -1.87% | 0.83% | 1.94% |
| COc1cc(Nc2ncc3c(C)nc(-c4cccc(Oc5ccccc5)c4)n3n2)cc(OC)c1OC | 7.1% | 2.66% | 3.2% | 2.41% | -0.38% | 0.66% | 5.14% | 3.25% | 3.03% | 1.38% | 1.97% | 0.02% | 4.22% | 0.68% | 2.1% | 3.86% | 28.5% | 3.72% | -3.18% | 2% |
| COc1cc2ncn(-c3cc(OCCc4ccccc4)c(C(N)=O)s3)c2cc1OC | 1.49% | 1.6% | 1.71% | 14.8% | 2.62% | 1.97% | 3.63% | 2.83% | 2.85% | -0.14% | 2% | -0.62% | 7.7% | 1.49% | 4.71% | 0.81% | 7.46% | 0.74% | -2.99% | 0.78% |
| NC(=O)Cc1ccccc1Oc1nccc(-c2c(-c3ccc(F)cc3)ncn2C2CCNCC2)n1 | 4.36% | 1.68% | 2.12% | 5.6% | 3.15% | 1.69% | 5.26% | 3.66% | 3.8% | 0.37% | 0.51% | 0.84% | 2.97% | 0.07% | 0.23% | -1.59% | 1.61% | -3.58% | -2.45% | 0.04% |
| CCN(CC)Cc1ccc(Nc2nccc(-c3cnn4ncccc34)n2)cc1 | 15.5% | 5.99% | 28% | 1.77% | 11.6% | 4.18% | 8.8% | 2.66% | 5.35% | -1.71% | -3.39% | 2.7% | 11.3% | 3.62% | 16.2% | 7.95% | 47.7% | -3.04% | 11.6% | 4.07% |
| CS(=O)(=O)CCNCc1ccc(-c2ccc3ncnc(Nc4ccc(OCc5ccccc5)c(Br)c4)c3c2)o1 | 4.54% | 2.7% | 1.88% | -3.67% | 4.36% | 1.07% | 4.45% | 0.3% | 1.62% | -4.71% | -1.47% | 4.84% | 10.8% | -0.47% | 2.16% | 4.34% | 1.3% | -8.89% | -4.08% | 2.52% |
| CN(C)CCCNc1nccc(-c2c(-c3ccc(F)cc3)nn3cc(C(F)(F)F)ccc23)n1 | 1.37% | 0.87% | 1.2% | 0.95% | 0.04% | -2.72% | 0.99% | -1.5% | -0.97% | -3.68% | -0.45% | 1.41% | 9.12% | 0.51% | 1.19% | 0.5% | 4.18% | -2.41% | -0.14% | 1.1% |
| COc1ccc2ncn(-c3cc(O[C@H](C)c4ccccc4Cl)c(C(N)=O)s3)c2c1 | 3.7% | 2.74% | 1.59% | -0.72% | 4.65% | -0.16% | 5.18% | 1.57% | 4.59% | -1.86% | -2.23% | 2.3% | 3.06% | 0.27% | 3.7% | -1.31% | 4.52% | 2.46% | -5.78% | 3.88% |
| NS(=O)(=O)c1ccc(Nc2cc(-c3ccc(O)c(F)c3)n[nH]2)cc1 | 14.1% | -3.61% | -0.97% | -2.91% | 8.63% | -4.17% | 9.61% | 1.11% | 8.58% | 1.23% | 0.53% | 0.78% | 13.7% | 2.34% | 14.3% | 33.7% | 79.4% | 5.5% | 5.71% | 8.31% |

Reference: ChEMBL document CHEMBL1961873, “Compounds: GSK PKIS; Assays: Nanosyn kinase panel” (2012)
